From PubChem BioAssay AID1850 (Southern Research Specialized Biocontainment Screening …, 2009)
Where “and” joins values, the source holds several entries; their conditions need not be identical. Equal entries are not always repeated. Among all 310,000 compounds or so, about 1,000 (0.32%) were called active. Only a sample is shown. Potency and affinity values are given separately. Unmarked numbers belong to inactive results. No rule for the calls is given here.

Experiment: Inhibition of PhoP regulon, Salmonella typhi GFP reporter cells, confirmation, 4 h (AID 1850);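 also: 0% = induced wells with vehicle and 100% = uninduced wells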
Conditions: Salmonella Typhi PhoP-promoter GFP reporter, fluorescence, at 50 µM, active compounds read high

Going from `CC(C)(C)C(=O)Nc1ccnn1C1CCN(C(=O)c2ccc(Cl)cc2F)CC1` to `CCc1ccccc1NC(=O)C1CCN(C(=O)c2ccc([N+](=O)[O-])cc2)CC1`, the inhibition rises from -1.83% to -0.4%.

Compared with `Cc1cc(OCc2nc(-c3cccnc3)no2)c(C)cc1Br`, `Cc1cc(C)n2c(Nc3ccc4c(c3)OCCO4)c(-c3ccccc3)nc2n1` is lower in inhibition: -4.41% for the first, -10.2% for the second.

First: O=C1[C@@H]2Cc3c([nH]c4ccccc34)C(c3cccc(Br)c3)N2C(=O)CN1C1CCN(Cc2ccccc2)CC1 (stereo not given in full)
Second: O=C(NCc1ccc(OC(F)(F)F)cc1)C1CC2Cn3c(nc4ccccc43)C2N1Cc1ccccc1 (stereo not given)
The inhibition of the first is lower: 0.55% for the first, 2.43% for the second.

Compared with `CCOc1cc(C(=O)Nc2ccccc2N2CCOCC2)ccc1OCC(=O)N1CCCCC1`, `CC(=O)N1CCN(S(=O)(=O)c2cccc(C(=O)Nc3ccccc3N3CCCC3)c2)CC1` is lower in inhibition: -2.04% for the first, -2.62% for the second.

First: CC1Oc2cc3c(-c4c(O)cc(O)c5c(O)c6c(cc45)OC(C)C(C)C6=O)c(O)cc(O)c3c(O)c2C(=O)C1C (stereo not given)
Second: C[C@@H]1Cc2c(O)c(O)cc(O)c2C(=O)O1
The inhibition of the first is higher: 15.3% for the first, 6.45% for the second.

Going from `Cc1cnc(C(=O)NC2CC(C)(C)Cc3c2cnn3-c2cccc(F)c2)cn1` (stereo not given) to `CC1CC(=O)Nc2ccccc2N1C(=O)Nc1ccc(F)cc1` (stereo not given), the inhibition rises from -5.99% to -0.31%.

Going from `NC(=O)c1ccc(SCC(=O)OCC(=O)NCc2ccco2)c([N+](=O)[O-])c1` to `O=C(COC(=O)c1ccccc1[N+](=O)[O-])NC(=O)c1ccccc1`, the inhibition rises from -1.63% to -0.26%.

Going from `Nc1nc(N)nc(-c2cccc(Cl)c2Cl)n1` to `Nc1nnc(-c2ccccc2)c(-c2ccccc2)n1`, the inhibition falls from -6.05% to -9.89%.

First: O=C(O)[C@H](Cc1ccccc1)NC(=O)N1CCOCC1
Second: CN1CCN(C(c2ccccc2)c2ccccc2)CC1
The inhibition of the first is lower: -2.76% for the first, -1.19% for the second.

First: O=C(CCNC(=O)c1ccc(Br)cc1)NCc1cccnc1
Second: Cc1ccccc1-n1ccnc1SCC(=O)NCc1ccco1
The inhibition of the first is lower: -2.13% for the first, 1.18% for the second.

First: COc1ccc2c(C(=O)CN3CCN(CCO)CC3)c[nH]c2c1
Second: COc1ccc2[nH]cc(C(=O)CCl)c2c1
The inhibition of the first is lower: -2.19% for the first, 30.9% for the second.

Going from `CCc1nc(SCC#N)c(C#N)cc1C` to `Cc1ccc(OCCn2cc(C#N)c3ccccc32)cc1`, the inhibition falls from -1.52% to -3.38%.

First: COc1ccccc1CCNCc1cccc(C(F)(F)F)c1
Second: CC(CCc1ccccc1)NCc1cccc2ccccc12 (stereo not given)
The inhibition of the first is higher: 2.37% for the first, -6.36% for the second.

First: CNC[C@@H](C)NC[C@@H](Cc1ccccc1)NCCc1ccccc1
Second: CCC[C@H](CN[C@@H](CNC)[C@H](C)O)NCCc1ccc(OC)cc1
The inhibition of the first is higher: 19.6% for the first, -14.6% for the second.

First: CCC[C@@H](CN[C@@H](CNC)[C@H](C)CC)NCC1CCC(C(C)(C)C)CC1 (stereo not given in full)
Second: CCCCN1C(=O)C2NN=C(C(=O)OCC)C2C1=O (stereo not given)
The inhibition of the first is higher: 11.1% for the first, 8.14% for the second.

First: Cc1ccc(-n2nc3c(c2NC(=O)c2ccc4c(c2)OCO4)CS(=O)(=O)C3)cc1C
Second: O=C(c1ccc(Cl)c(NC2=NC3CS(=O)(=O)CC3S2)c1)N1CCN(c2ccccc2)CC1 (stereo not given)
The inhibition of the first is lower: -5.55% for the first, -0.27% for the second.

First: COc1ccccc1N1C(=O)c2ccccc2NC1c1cc(OC)c(OC)c(OC)c1 (stereo not given)
Second: CCOC(=O)C1=C(CS(=O)(=O)c2ccccc2)NC(=O)NC1c1ccc(OC)c(OC)c1 (stereo not given)
The inhibition of the first is higher: 2.7% for the first, -2.15% for the second.

Going from `N#Cc1c(-c2ccccc2)cc(-c2ccc(O)cc2)nc1N` to `Fc1ccc(-c2nc3ccccc3[nH]2)cc1`, the inhibition rises from -7.46% to -1.08%.

Going from `CCNC(=O)Cn1c(=O)c(=O)n(Cc2ccccc2)c2ccc(Cl)cc21` to `CCn1c2ccccc2c2cc(NC(=O)CSc3nnc(-c4ccccc4OC)n3N)ccc21`, the inhibition rises from -13.1% to -0.4%.

Compared with `Cc1ccc(CC2CC(=O)N(c3ccc(C)cc3)C2=O)cc1` (stereo not given), `Cn1c2c(c(=O)n(C)c1=O)CN(Cc1ccc(F)cc1)CN2` is higher in inhibition: 7.02% for the first, 7.57% for the second.

First: N=c1c2c(-c3ccccc3)c(-c3ccccc3)n(Cc3ccco3)c2ncn1CCCO
Second: N=c1c2c(-c3ccccc3)c(-c3ccccc3)n(Cc3ccccc3)c2ncn1CCCn1ccnc1
The inhibition of the first is higher: 12.1% for the first, -3.96% for the second.

Compared with `c1ccc2[nH]c(-c3ccncc3)nc2c1`, `CN1CCN(C(c2ccccc2)c2ccc(Cl)cc2)CC1` (stereo not given) is lower in inhibition: 5.01% for the first, -4.81% for the second.

Compared with `C#CC[N+](C)(C)CCCCCCCCCC`, `C[N+](C)(C)CCCCCCCCCC[N+](C)(C)C` is higher in inhibition: 2.68% for the first, 8.92% for the second.

First: CCCCCC[N+](C)(C)CCSSCC[N+](C)(C)CCCCCC
Second: C[N+](C)(C)CCCCCC[N+](C)(C)C
The inhibition of the first is higher: 5.58% for the first, -25.1% for the second.

First: Cc1ccc(-c2ccc(C(=O)O)o2)cc1Cl
Second: O=C(O)c1cc(S(=O)(=O)N2CCN(C(c3ccccc3)c3ccccc3)CC2)ccc1Cl
The inhibition of the first is higher: 6.76% for the first, -2.19% for the second.

Compared with `CCOC(=O)C(=CNc1cc(C)ccc1C)C(=O)OCC`, `Cc1cc(C)cc(C(=O)NCC(=O)OC(C)C(=O)N(C)c2ccccc2)c1` (stereo not given) is higher in inhibition: -9.72% for the first, -2.85% for the second.

Compared with `CCOC(=O)Cc1csc(NC(=O)c2cnc3scc(C)n3c2=O)n1`, `CCCNC(=O)C1CC(=O)N(c2ccc(OCC)cc2)C1` (stereo not given) is higher in inhibition: -13.9% for the first, -4.98% for the second.

Going from `CN1CCN(CCOc2cccc(Cl)c2)CC1` to `O=C(C1CCCN(S(=O)(=O)c2cccc3nonc23)C1)N1CCN(c2cccc(Cl)c2)CC1` (stereo not given), the inhibition falls from 4.36% to 2.17%.

Going from `Cc1nc2sc3c(c2c(=O)[nH]1)CCCCC3` to `CCOc1cccc2sc(=NC(=O)CCS(=O)(=O)c3ccc(F)cc3)n(C)c12`, the inhibition rises from -10.5% to -5.1%.

`COc1ccc(F)cc1S(=O)(=O)NC1CC(C)(C)NC(C)(C)C1` gave an inhibition of -0.42%.

For `CC(Cc1cccc(C(F)(F)F)c1)NCCOC(=O)c1ccccc1` (stereo not given), the inhibition was 12.2% and -11.7%.
